Holding throughout (assay type): functional
Assay [1] has as its system Plasmodium falciparum. Description: GSK_TCMDC: Inhibition of Plasmodium falciparum 3D7 in whole red blood cells, using parasite LDH activity as an index of growth. Test compounds present at 2uM.
The subject of assay [2] is Plasmodium falciparum. Briefly: GSK_TCMDC: Inhibition of Plasmodium falciparum Dd2 in whole red blood cells, using parasite LDH activity as an index of growth. Test compounds present at 2uM.
Assay [3] relates to HepG2. Briefly: GSK_TCMDC: Percent inhibition of human HepG2 cell line. Test compounds present at 10uM.

Molecules are shown by their SMILES. Values joined by “and” are separate entries in the source; they are usually repeats but may differ in a detail not shown here. Equal values may be shown once.

A word on the Inhibition: it is the share of the control response that was lost under treatment. High values mean strong suppression, low ones little suppression. For the compound `COc1ccc(CCNCc2ccc3nc(N)cc(C)c3c2)cc1`, the Inhibition in assay [1] was determined as 100%; in assay [2], 86%; in assay [3] it was 23%.

`Cc1ccc(CC(C)NCC(O)c2cccc(C(F)(F)F)c2)cc1.O=C(O)/C=C/C(=O)O` (stereo unspecified): the Inhibition is 100% in assay [1], 54% in assay [2] and 5% in assay [3].

As for `Cn1cc(CN2CCC(CCOC(c3ccccc3)c3ccccc3)CC2)cn1`, the Inhibition in assay [1] came out at 99%; in assay [2], 100%; in assay [3] it was 27%.

For `CCCCC1(NC(=O)[C@H](CC(C)C)Nc2ccc(C#N)c3ccccc23)CCCCC1.O=C(O)C(F)(F)F`, the Inhibition in assay [1] is listed as 96%; in assay [2], 47%; in assay [3], 37%.

For `COc1ccc(C(=O)C2CC2CN2CC=C(c3c[nH]c4ccc(OC)nc34)CC2)cc1` (stereo unspecified), the Inhibition in assay [1] worked out at 98%; in assay [2], 91%; in assay [3] it was 8%.

For the compound `O=C(/C=C/c1ccc(O)cc1)NC1CCC(CN2CCC(c3c[nH]c4ccccc34)CC2)CC1` (stereo unspecified), the values for the Inhibition in assay [1], in assay [2] and in assay [3] were 99%, 51% and 21%, respectively.

Consider `CC[C@H]1CN2CC[C@@H]1C[C@H]2[C@H](O)c1cc(N2CCC(c3ccccc3)CC2)nc2ccc(OC)cc12`, for which the Inhibition amounted to 99% in assay [1], 98% in assay [2] and 45% in assay [3].

As for `O=C(/C=C/c1ccc(C(F)(F)F)cc1)NC1CCC(CN2CCC(c3c[nH]c4ccccc34)CC2)CC1` (stereo unspecified), the Inhibition in assay [1] was 100% and 98%; in assay [2], 100% and 97%; in assay [3], 73% and 42%.

Consider `O=C(/C=C/c1ccc(Cl)c(Cl)c1)N1CCC(CN2CCC(c3c[nH]c4ccc(O)cc34)CC2)CC1`, for which the Inhibition in assay [1] is recorded as 100%; in assay [2], 100%; in assay [3], 44%.

As to `Cl.O=C(CNC1CCCCC1)c1ccc(O)c(O)c1`, the values for the Inhibition in assay [1], in assay [2] and in assay [3] were 100%, 99% and 61%, respectively.

Take `CC(=O)Nc1ccc(OCCN(CC(C)C)c2ccc(C#N)c(C(F)(F)F)c2)c(Cl)c1`: the Inhibition in assay [1] was found to be 94%; in assay [2] it was 94%; in assay [3] it was 13%.

As to `CC[C@H]1CN2CC[C@H]1C[C@H]2C(O)c1cc(OC)nc2ccccc12` (stereo partly specified), the figures for the Inhibition in assay [1], in assay [2] and in assay [3] were 100%, 98% and 0%, respectively.

For the compound `Cc1ccc(CC(C)NCC(O)c2cccc(C(F)(F)F)c2)cc1F.Cl` (stereo unspecified), the Inhibition in assay [1] is listed as 97%; in assay [2] it was 91%; in assay [3] it was 15%.

Take `CCC1CN2CCc3cc(OC)c(OC)cc3C2CC1CC1NCCc2c1[nH]c1ccc(O)cc21` (stereo unspecified): the values for the Inhibition in assay [1], in assay [2] and in assay [3] were 99%, 100% and 45%, respectively.

As for `CN1CC=C(c2csc3ccc(NC(=O)Nc4ccc(-c5ccncc5)c(Cl)c4)cc23)CC1`, the Inhibition came out at 100% in assay [1], 100% in assay [2] and 10% in assay [3].

For the compound `O=C(/C=C/c1c(Cl)cccc1Cl)NC1CCC(CN2C3CCC2CC(c2c[nH]c4ccccc24)C3)CC1` (stereo unspecified), the figures for the Inhibition in assay [1], in assay [2] and in assay [3] were 95%, 18% and 40%, respectively.

Consider `CC(Cc1ccc(OCCCCOc2ccccc2)cc1)NCCc1ccccc1Cl` (stereo unspecified), for which the Inhibition in assay [1] was 97%; in assay [2] it was 58%; in assay [3] it was 100%.

In the case of `CC[C@H]1CN2CC[C@@H]1C[C@H]2[C@H](O)c1cc(N2CCSCC2)nc2ccc(OC)cc12`, the results for the Inhibition in assay [1], in assay [2] and in assay [3] were 99%, 98% and 2%, respectively.

For the compound `CCN(CC)CCN1C(=O)C(O)(c2ccccc2Cl)c2c1cc(C(N)=O)cc2C(F)(F)F.Cl` (stereo unspecified), the Inhibition in assay [1] amounted to 100%; in assay [2], 86%; in assay [3] it was 16%.

As to `Cc1[nH]c2ccccc2c1C1=CCN(CCCCC23CCCc4cccc(c42)NC3=O)CC1` (stereo unspecified), the results for the Inhibition in assay [1], in assay [2] and in assay [3] were 95%, 91% and 9%, respectively.

As to `O=C(/C=C/c1ccc(Cl)c(Cl)c1)N1CCC(CN2CCC(c3c[nH]c4ccc(NS(=O)(=O)c5cccs5)cc34)CC2)CC1`, the Inhibition in assay [1] is on record as 100%; in assay [2] it was 100%; in assay [3], 17%.

Turning to `O=C(c1ccccc1)C1CC1CN1CC=C(c2c[nH]c3ccccc23)CC1` (stereo unspecified), the results for the Inhibition in assay [1], in assay [2] and in assay [3] were 95%, 73% and 4%, respectively.

Take `N#Cc1c(Cl)cccc1Oc1ccc(S(=O)(=O)N2CCC(CN3CCC(c4c[nH]c5ccccc45)CC3)CC2)cc1`: the Inhibition in assay [1] is 100%; in assay [2], 67%; in assay [3] it was 36%.

As for `COc1ccc(C(=O)C2CC2CN2CC=C(c3c(C)[nH]c4ccccc34)CC2)cc1` (stereo unspecified), the Inhibition worked out at 96% in assay [1], 94% in assay [2] and 16% in assay [3].

Consider `C=C[C@H]1CN2CC[C@H]1C[C@@H]2[C@@H](O)c1ccnc2ccccc12` [CINCHONINE], for which the values for the Inhibition in assay [1], in assay [2] and in assay [3] were 100%, 2% and 0%, respectively.

Consider `CCOc1ccc(Br)cc1/C=C/C(=O)Nc1ccc2c(c1)C1CCC2N1C.O=C(O)C(F)(F)F` (stereo unspecified), for which the Inhibition was found to be 89% in assay [1], 26% in assay [2] and 60% in assay [3].

Regarding `O=C(O)/C=C\C(=O)O.OC1(c2ccc(Cl)c(C(F)(F)F)c2)CCN(CCOC2c3ccccc3CSc3ccc(Cl)cc32)CC1` (stereo unspecified), the Inhibition in assay [1] came out at 95%; in assay [2], 58%; in assay [3] it was 3%.

(Values after ChEMBL document CHEMBL1157539, “Thousands of chemical starting points for antimalarial lead identification” (Nature, 2010).)
